BoNT A protease = inhibitors of Botulinum neurotoxin A light chain protease. inhibition, % at 10 µM. multiplex microsphere protease substrate cleavage, flow cytometry. 360,000 compounds, 0.17% hits; also: plate controls were buffer without enzyme for full effect and enzyme alone for no effect
MazEF act = activators of E. coli MazEF toxin-antitoxin RNase; activation, % at 20 µM; 350,000 compounds, 0.32% hits; P0AE70; FAM/BHQ RNA-DNA oligo cleavage fluorescence, 5 h; in the data active = activation above about 50%
Target sequence (P0AE70 whole entry, looked up): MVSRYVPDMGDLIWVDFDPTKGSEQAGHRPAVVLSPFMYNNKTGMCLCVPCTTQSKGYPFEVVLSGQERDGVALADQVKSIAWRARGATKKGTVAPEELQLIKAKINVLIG
Bead autofluor = flagged as autofluorescent in microsphere protease counterscreen; compound autofluorescence counterscreen, microsphere flow cytometry; stronger effect = higher value; fluorescence intensity (no concentration beside the values); 360,000 compounds, 3.1% hits; AID 624483; in the data active = fluorescence intensity above about 16000; inconclusive = no clear call, values can overlap the other calls
Anthrax LF inh2 = anthrax lethal factor protease inhibition; P15917; multiplex microsphere protease cleavage assay, LF; inhibition, % at 10 µM; 360,000 compounds, 0.12% hits; also: plate controls were buffer without enzyme for full effect and enzyme alone for no effect
BoNT-F LC inh = blocks Botulinum neurotoxin F light chain protease. Multiplex microsphere protease cleavage assay, flow cytometry. inhibition, % at 10 µM. 360,000 compounds, 0.22% hits; in the data active = inhibition above about 35%, passing the limit was not always enough; inconclusive = no clear call, values can overlap the other calls; also: plate controls were buffer without enzyme for full effect and enzyme alone for no effect
Starred values were filed as active, the others as inactive; ? = inconclusive; . = not tested or not shown. Compounds with a hit are over-represented: about 3.7% of the library has one in this group of screens. Rule as the data show it, unless noted: active = inhibition above about 30%; inconclusive = no clear call, values can overlap the other calls; inactive = below that.

SMILES	BoNT A protease	MazEF act	Bead autofluor	Anthrax LF inh2	BoNT-F LC inh
O=S(=O)(CCNCc1ccco1)NC1CCCCC1	-1	6	3872	-5	-4
Cc1ccc(-c2nc3c(c(=O)c4ccccc4n3C)c(=O)n2-c2ccc(F)cc2)cc1	?	8	5145	-3	?
Cc1oc(-c2cccc(Cl)c2)nc1CN1CCC(C(=O)NC2CC2)CC1	-2	7	5888	-2	-6
O=C(c1ccco1)c1cn(Cc2ccccc2Cl)c2ccccc12	?	-8	24624*	0	-2
CC(=NCc1ccc(F)cc1)c1c(O)n(C)c(=O)n(C)c1=O	?	-6	19909*	0	0
O/N=C1/C(=C\c2ccccc2)N2CCC1CC2	7	-6	19798*	-5	9
Cc1onc(-c2ccccc2Cl)c1C(=O)Nc1ccc(OCC(=O)N2CCOCC2)cc1	0	1	16183*	-1	-2
O=C(O)c1cnn(-c2nc(-c3cccc(F)c3)cs2)c1C(F)(F)F	-1	5	4684	0	-9
CCC1(C)Cc2c(sc3nn[nH]c(=O)c23)CO1 (stereo unspecified)	-1	8	16707*	-1	-2
O=C(NCCCN1CCOCC1)c1ccc(Br)s1	0	7	10455	1	1
CCCCN1C(=O)C(CC(=O)NCCc2ccccn2)CC(C(=O)N2CCOCC2)=C1C (stereo unspecified)	0	5	3429	-2	-3
CCN1CCc2c(sc(NC(=O)c3ccc4ccccc4c3)c2C(N)=O)C1	-3	.	6523	-5	-2
CC1CCCCN1CCNC(=O)c1ccc2c(=O)n(Cc3ccc(Cl)cc3)c(=S)[nH]c2c1 (stereo unspecified)	0	-2	10582	-2	2
COc1ccc(S(=O)(=O)N(C)CC(=O)Nc2cccc(C(C)=O)c2)cc1Cl	7	-4	18037*	0	11
Cc1ccc(S(=O)(=O)N/N=C/c2cccc([N+](=O)[O-])c2)cc1	1	4	1969	-1	4
Cc1cccc(CN2CCN(C3CN(Cc4cn(Cc5ccc(F)cc5)nn4)S(=O)(=O)C3)CC2)c1 (stereo unspecified)	0	.	5651	-1	3
Cc1ccccc1NC(=O)Cc1nc(CSc2nnc(C3CCCCC3)n2N)cs1	1	4	22506*	-1	0
Cc1c(C(=O)N(CC(C)C)c2c(N)n(Cc3ccccc3)c(=O)[nH]c2=O)sc2nc3n(c(=O)c12)CCC3	4	-2	?	32*	2
CCCNC(=O)C1(C)CCCN(C(=O)c2cc(C)nn2C(C)(C)C)C1 (stereo unspecified)	-1	.	3833	-3	-3
CCCN1CCc2c(sc(NC(=S)NC(=O)c3ccccc3)c2C#N)C1	58*	44	2843	-65	-105
CC(=O)OCCCN1C(=O)c2ccc(Br)cc2C1=O	?	11	22144*	-10	1
Cc1cc(C(=O)Cn2cnc3cc(F)ccc3c2=O)c(C)n1C1CC1	-2	12	5228	-4	-9
CCOc1cc2[nH]c(=O)n(CCCCC(=O)N3CCCCCC3)c(=O)c2cc1OCC	0	3	9452	-5	13
COc1cc2nc(CC(C)C)n(NC(=O)c3ccccc3)c(=O)c2cc1OC	?	7	22766*	1	3
C=CCC[C@@H](Cc1ccc(F)cc1)C(=O)OCCNC(=O)[C@H](CC=C)CC(=O)NCCO	0	-1	3687	-5	0
SMILES	BoNT A protease	MazEF act	Bead autofluor	Anthrax LF inh2	BoNT-F LC inh
O=C(Nc1ccccc1)Nc1cccc(C(F)(F)F)c1	-1	10	4369	-7	1
CCOc1ccccc1NC(=O)CSc1nnc2c(CC)c(C)nc(N)n12	-2	-2	11678	-5	-15
O=C(Nc1ccc(-c2nc3ccccc3o2)c(O)c1)c1cc(-n2cnnc2)ccc1Cl	-2	-22	21640*	1	-2
COc1ccc(/C(O)=C(\C#N)c2nc3ccccc3n2C)cc1OC	?	2	21521*	2	5
CCOc1ccc(C(=O)OCC(=O)N2CCCC2)cc1	0	4	3729	-4	-6
COc1ccc(-c2cc(C(F)(F)F)n3nc(N)nc3n2)cc1	-1	-6	23917*	0	-1
CC(C)C[C@H]1CN(CCCC[C@H]2CNC(=O)C(=O)N2Cc2ccccc2)C(=O)C(=O)N1CCC1CCCCC1	0	.	5741	-4	3
CCCCn1c(NC(=O)c2ccc(Br)o2)c(C(=O)OCC)c2nc3ccccc3nc21	13	80*	2499	3	0
O=C(Nc1ccccc1OC(=O)c1ccccc1)c1ccccc1	1	-25	5331	0	13
NNC(=O)c1nn(-c2ccc(Cl)cc2)ccc1=O	?	7	23538*	-2	-4
O=C(CN1CCCCC1)Nc1ccc(S(=O)(=O)c2ccc(NC(=O)CN3CCCCC3)cc2)cc1	0	16	3962	-14	-3
O=C(Nc1cccc(-c2nc3ncccc3o2)c1)c1sc2ccccc2c1Cl	8	44	18637*	0	8
CC(C)(C)c1cc(=O)[nH]c(SCc2ccccc2Cl)n1	-1	-7	4141	-1	-5
CC(C)CNC(=S)NNC(=O)c1ccc2c(c1)OCO2	-5	-15	17145*	-7	-6
Cc1ccc(-n2sc3ccccc3c2=O)cc1S(=O)(=O)N1CCCCC1	32*	-16	3545	2	10
COc1ccccc1C(=O)Nc1ccc2c(c1)nc1n2CCSC1	2	-54	?	-1	8
O=C(c1cccn2c(=O)c3cc(Br)ccc3nc12)N1CCN(c2ccccn2)CC1	7	-2	18386*	1	11
CN(C)S(=O)(=O)c1cccc(NC(=S)Nc2cc(Cl)cc(Cl)c2)c1	?	0	23036*	-1	-2
Cn1cccc1/C=C1\SC(=O)N(c2ccc(O)cc2)C1=O	-2	262*	9795	2	-10
NC(N)=NCCCS(=O)(=O)Nc1ccc(Nc2c3ccccc3nc3cc([N+](=O)[O-])ccc23)cc1	0	51*	3335	-14	-26
CC(C)N1C(=O)S/C(=C/c2ccc3c(c2)n(C)c(=O)n3C)C1=O	-1	24	6256	-2	-8
Nc1cccc(Oc2c(F)c(F)c(Oc3cccc(N)c3)c(F)c2F)c1	10	3	3904	?	38*
NC(=O)COC(=O)CCCc1nc2ccccc2s1	2	1	21657*	-2	1
CC(=O)Oc1ccccc1Cn1c(C)c(C(=O)NCc2ccc(Cl)c(Cl)c2)sc1=O	0	.	5660	-6	0
CC1=CC(=C2C(=O)NC(=O)NC2=O)C=C(C(F)(F)F)N1C(C)C	3	10	21183*	-13	3
CCOc1ncccc1C(=O)OCC(=O)Nc1ncc(C(F)(F)F)cc1Cl	0	12	5009	2	9
CCN1C(=O)C(=Cc2cc(C)n(C3CC3)c2C)C(=O)N(CC)C1=S	41*	677*	2840	16	8
